Hits are enriched below; roughly 1.3% of the tested compounds scored in any of these assays.
PTHR1 agonist: agonists of human PTHR1 parathyroid hormone receptor | Q03431 | HEK293 GP2 PTHR1 cells, GloSensor cAMP luminescence, 1 h | Potency, µM (top dose mostly 115 µM), inactives show at the highest dose activation, hits mostly activators | 410,000 compounds, 0.075% hits; also: potency is read from the fitted curve at half-maximal effect; nearly all actives have a fitted effect of over 55% in size
Target sequence (Q03431 whole entry, looked up): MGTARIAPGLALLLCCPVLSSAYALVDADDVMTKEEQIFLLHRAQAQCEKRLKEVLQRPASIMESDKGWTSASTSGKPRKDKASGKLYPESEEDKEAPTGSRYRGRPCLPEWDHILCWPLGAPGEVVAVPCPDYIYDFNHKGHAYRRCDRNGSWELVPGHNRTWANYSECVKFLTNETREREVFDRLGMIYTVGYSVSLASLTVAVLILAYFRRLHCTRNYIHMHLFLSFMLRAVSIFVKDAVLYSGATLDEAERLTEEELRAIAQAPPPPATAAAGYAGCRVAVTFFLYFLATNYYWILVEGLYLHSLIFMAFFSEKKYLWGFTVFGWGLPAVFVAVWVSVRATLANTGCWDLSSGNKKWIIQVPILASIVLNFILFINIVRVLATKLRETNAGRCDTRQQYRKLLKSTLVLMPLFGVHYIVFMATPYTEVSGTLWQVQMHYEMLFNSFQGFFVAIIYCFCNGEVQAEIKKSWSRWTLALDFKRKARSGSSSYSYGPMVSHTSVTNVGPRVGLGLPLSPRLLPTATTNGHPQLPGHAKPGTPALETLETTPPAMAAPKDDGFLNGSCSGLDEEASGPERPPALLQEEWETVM
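HEK-293-derived GP2 cells expressing PTHR1 and a GloSensor cAMP reporter, 3,000/well, plated overnight, given luciferin plus IBMX (each 0.5 mM as added) for 1 h at 37 °C, then compound for 1 h at 37 °C. Luminescence was read after 15 min at room temperature.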
TCR act: activators of T cell receptors | AID 504894 | 330,000 tested, under 10 active | Potency, µM (top dose mostly 9.22 µM), for the others: at the top dose activation of IL-2 secretion, usual class: activators | primary human leukocytes, anti-CD3, IL-2 HTRF, 48 h; also: % of control where 0% means no effect
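Human primary leukocytes + a-CD3 beads + cpd, 48 hr; IL-2 in supernatant by HTRF (ex 320nm / em 665nm). No co-stimulatory signal supplied.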
BRCA1 expr act: increases BRCA1 expression; MCF7-BRCA1-FFLuc reporter, luminescence, 48 h; response scale: scaled: vehicle 0%, 10 µM genistein 100%; Potency, µM (doses to about 46.1 µM), inactives show top-dose activation, actives largely listed as activators; 380,000 compounds, 1.1% hits; AID 624202; also: potency is read from the fitted curve at half-maximal effect; nearly all actives have a fitted effect of over 80% in size
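Luminescence from a BRCA1-driven firefly luciferase in MCF7 cells was read after 48 h compound exposure at 37 C. Data normalized against DMSO and a 10microM genistein activation control, then curve-fitted across the titration.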
Chronic BCR inh: blocks chronic active B-cell receptor signaling; Potency, µM (doses to about 46.1 µM), for inactives: at the highest dose activity change, negative = inhibition, actives largely listed as inhibitors; AID 493014; ABC-DLBCL IkBa-CBG/CBR reporter, luminescence ratio, 4 h; 340,000 compounds, 0.05% hits; active = well fitted inhibition curve with a large enough effect in the signal ratio, with a control signal flat, not every such curve was filed as active; inconclusive = small, poorly fitted or top-dose-only effect, or effect the other way, or a change in a side signal; the % refers to the signal ratio;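 also: potency is read from the fitted curve at half-maximal effect; plate controls were basal doxycycline-induced cells for no effect and cells given 10 µM MG132 for full effect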
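Compounds up to 46 uM were incubated four hours with TMD8 cells whose green CBG68 luciferase is fused to IkappaBalpha; red CBR luminescence normalised the signal, and concentration-effect curves were fitted to fusion, red and ratio data.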
Mito fusion yeast: mitochondrial division inhibition or fusion activation | 320,000 compounds, 0.23% hits | S. cerevisiae fusion-defective mutant growth rescue, CellTiterGlo 48 h | Potency, µM (titrated, usually from 46.1 µM), for the others: at the top dose growth rescue (activation), actives largely listed as activators; also: potency is read from the fitted curve at half-maximal effect; % of control where 0% means no effect; nearly all actives have a fitted effect of over 45% in size
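Luminescent cell viability in 1536-well qHTS format served as the measure of rescued growth in ts fusion-mutant S. cerevisiae cultured on non-fermentable YPEG for 48 hours at 37C.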
IL-2 act: activators of IL-2; IL-2 activation reporter assay, cell-based qHTS; stimulated with anti-CD3/CD4/CD28 beads; in transgenic mouse T cells; activation, % (series mostly up to about 46 µM); 360,000 compounds, 0.065% hits; in the data active = activation above about 50%; inconclusive = mostly about 30% to 49%; also: 0% is about no effect
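Unstimulated transgenic mouse T cells, 750 per well, received compound and, after 60 minutes, anti-CD3/anti-CD4 bead plus anti-CD28 stimulation. EGFP and DsRed were quantified after 18 hours.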
Starred values were filed as active, the others as inactive; [ ] = another dose, or the depositor's remark. Unless noted, calls follow the shape of the dose curve; as a rule, active = well fitted curve in the direction sought with a large enough effect; inconclusive = small, poorly fitted or top-dose-only effect, or another doubt; inactive = no such curve, though single readings can be large; an effect the other way counts as inactive or inconclusive.

What do the screens show for `COc1ccccc1N1CCN(/N=C/C=C\c2ccco2)CC1`?
PTHR1 agonist: -22%; TCR act: 0%; BRCA1 expr act: 2.8µM*; Chronic BCR inh: 25%; Mito fusion yeast: -1%; IL-2 act: -3

How did Cc1ccc(-c2noc(-c3ccno3)n2)cc1 do in these assays?
PTHR1 agonist: -8%; TCR act: 2%; BRCA1 expr act: 8.9µM*; Chronic BCR inh: inconclusive; Mito fusion yeast: -6%; IL-2 act: -1

Results for O=C1c2ccccc2C(=O)N1CCc1c[nH]c2ccccc12 ?
PTHR1 agonist: -46%; TCR act: -4%; BRCA1 expr act: 2.2µM*; Chronic BCR inh: -18%; Mito fusion yeast: 21%; IL-2 act: -1

How did Oc1ccc(/C=C/c2cnccn2)cc1 do in these assays?
PTHR1 agonist: inactive; TCR act: 5%; BRCA1 expr act: 13µM*; Chronic BCR inh: inconclusive; Mito fusion yeast: -7%; IL-2 act: -1

What do the screens show for `O=C(NCC(c1cccs1)N1CCc2ccccc21)c1ccccc1` (stereo not drawn)?
PTHR1 agonist: -2%; TCR act: -3%; BRCA1 expr act: -54%; Chronic BCR inh: 5%; Mito fusion yeast: inconclusive; IL-2 act: -3

How did CCOc1ccccc1C(=O)Nc1cccc2cccnc12 do in these assays?
PTHR1 agonist: -69%; TCR act: -20%; BRCA1 expr act: 33%; Chronic BCR inh: inconclusive; Mito fusion yeast: -7%; IL-2 act: -3

How did Cc1ccnc(SCC(=O)N2CCc3ccccc32)n1 do in these assays?
PTHR1 agonist: -14%; TCR act: -6%; BRCA1 expr act: 10µM*; Chronic BCR inh: 2%; Mito fusion yeast: 7%; IL-2 act: -1

What do the screens show for `O=C(CN1C(=O)NC2(CCCCCC2)C1=O)c1ccc2c(c1)OCCO2`?
PTHR1 agonist: -11%; TCR act: 2%; BRCA1 expr act: 2.8µM*; Chronic BCR inh: inconclusive; Mito fusion yeast: 8%; IL-2 act: 0

Results for O=C(CCc1ccccc1)c1ccc2c(c1)OCCCO2 ?
PTHR1 agonist: -92%[57.5 µM]; TCR act: -4%; BRCA1 expr act: 3.5µM*; Chronic BCR inh: inconclusive; Mito fusion yeast: 7%; IL-2 act: 3

How did Cn1c(-c2ccc(C(C)(C)C)cc2)n[nH]c1=S do in these assays?
PTHR1 agonist: -65%[57.5 µM]; TCR act: -5%; BRCA1 expr act: 20µM*; Chronic BCR inh: inconclusive; Mito fusion yeast: 5%; IL-2 act: 0

Results for CN(C)/C=C1/Oc2c(ccc3ccccc23)C1=O ?
PTHR1 agonist: inactive; TCR act: 0%; BRCA1 expr act: 5%; Chronic BCR inh: 19%; Mito fusion yeast: inconclusive; IL-2 act: 1

How did O=C(O)c1cc2cccc([N+](=O)[O-])c2[nH]1 do in these assays?
BRCA1 expr act: 0%

What do the screens show for `COC(=O)[C@H](CC(C)C)NC(=O)Cn1cnc(C(=O)Nc2ccc(C)c(C)c2)n1`?
PTHR1 agonist: -43%; TCR act: -2%[46.1 µM]; BRCA1 expr act: 11µM*; Chronic BCR inh: -4%; IL-2 act: 0

Results for COc1cccc(NC(=O)CC(=O)c2ccc([N+](=O)[O-])cc2)c1 ?
PTHR1 agonist: -14%; TCR act: -1%; BRCA1 expr act: 11µM*; Chronic BCR inh: inconclusive; Mito fusion yeast: -16%; IL-2 act: 0

What do the screens show for `CN(C)/C=C/C(=O)c1ccc(Oc2ncccn2)cc1`?
PTHR1 agonist: -13%; TCR act: -2%; BRCA1 expr act: -9%; Chronic BCR inh: inconclusive; Mito fusion yeast: 1%; IL-2 act: 0

What do the screens show for `O=C(CNC(=O)c1ccc([N+](=O)[O-])cc1)c1ccccc1`?
PTHR1 agonist: inactive; TCR act: 0%; BRCA1 expr act: 6.3µM*; Chronic BCR inh: inconclusive; Mito fusion yeast: 1%; IL-2 act: 3

What do the screens show for `Cc1cc(NC(=O)c2cccc(Cl)c2)n[nH]1`?
PTHR1 agonist: -18%; TCR act: -11%; BRCA1 expr act: 4µM*; Chronic BCR inh: inconclusive; Mito fusion yeast: 10%; IL-2 act: 0

What do the screens show for `Cc1ccc(C(=O)NCC(=O)OCC(=O)Nc2ccc3[nH]c(=O)[nH]c3c2)cc1`?
PTHR1 agonist: -1%; TCR act: 2%; BRCA1 expr act: -3%; Chronic BCR inh: -1%; Mito fusion yeast: -1%; IL-2 act: -1

What do the screens show for `CCN(CC(=O)Nc1ccc2c(c1)OCCO2)C(=O)c1ccc(Cl)cc1Cl`?
PTHR1 agonist: -54%; TCR act: -14%; BRCA1 expr act: 1.8µM*; Chronic BCR inh: inconclusive; Mito fusion yeast: 1%; IL-2 act: -5

How did COc1ccc(C(=O)O/N=C(\N)c2ccc(Br)cc2)cc1 do in these assays?
PTHR1 agonist: -28%; TCR act: 8%; BRCA1 expr act: 96%; Chronic BCR inh: 12%; Mito fusion yeast: 10µM*; IL-2 act: -3

Results for COc1ccc2nc(NC(=O)CSC3=NCCS3)sc2c1 ?
PTHR1 agonist: -14%[57.5 µM]; TCR act: -1%; BRCA1 expr act: 28%; Chronic BCR inh: inconclusive; Mito fusion yeast: -4%; IL-2 act: 0

Results for CC1CCc2c(cc(-c3ccccc3)n2-c2ccc(C(=O)NC(C)C)cc2)C1 (stereo not drawn) ?
PTHR1 agonist: -26%

How did c1cc2c(cc1Cc1cncc(Cc3ccc4c(c3)OCO4)c1)OCO2 do in these assays?
BRCA1 expr act: 16%

What do the screens show for `COCCn1c(C)cc(C(=O)COC(=O)Cc2n[nH]c(=O)c3ccccc23)c1C`?
PTHR1 agonist: 15%; TCR act: 5%; BRCA1 expr act: 8.9µM*; Chronic BCR inh: -8%; Mito fusion yeast: 16%; IL-2 act: -3

What do the screens show for `CC(C)C(=O)Nc1ccc(-c2nnc(-c3ccccc3)o2)cc1`?
PTHR1 agonist: -23%; TCR act: 8%; BRCA1 expr act: 170%; Chronic BCR inh: 9%; Mito fusion yeast: -4%; IL-2 act: 0

Results for O=C(NC(=O)c1ccc(Cl)cc1)Nc1ccc(-c2cnco2)cc1 ?
Chronic BCR inh: inconclusive; Mito fusion yeast: 1%

How did COc1cc(NC(=O)c2cnc3c(-c4ccc(F)cc4)c(C)nn3c2C)cc(OC)c1 do in these assays?
PTHR1 agonist: 12%

What do the screens show for `Cc1[nH]c2ccc(C(=O)OCCN(C)C)cc2c1C`?
PTHR1 agonist: inactive; TCR act: -5%; BRCA1 expr act: 58%; Chronic BCR inh: inconclusive; Mito fusion yeast: -7%; IL-2 act: 1
